Assay [1] is described as follows: BSK_hDFCGF_SRB: Viability Assessment in the BioMAP Diversity Plus: hDFCGF Assay (AID 2283061).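 Further: cells exposed to compound for 24 h before the read.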 To be noted: primary human foreskin fibroblasts. In a few lines:
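Human foreskin fibroblasts in 96-well plates were treated 24 h. Total protein was measured by 0.1% SRB staining after 10% TCA fixation, read at 560 nm. Data were fitted bidirectionally against DMSO.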

Read-out in assay [2]: TIMP metallopeptidase inhibitor 1 (TIMP1), TIMP1 (gene 7076)
As to the kind of experiment: BSK_hDFCGF_TIMP1: BioMAP Diversity Plus: hDFCGF Assay for TIMP metallopeptidase inhibitor 1 (TIMP1) Biomarker Activity (AID 2283062). To be noted: primary human foreskin fibroblasts; actives raise or lower the signal. In a few lines: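 Human foreskin fibroblast primary cultures dosed for 24 h; secreted/surface TIMP-1 quantified by ELISA. Bidirectional curve fitting against DMSO baseline; cytotoxicity tracked in parallel cultures by SRB total-protein staining.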

Read-out in assay [3]: Monokine induced gamma interferon (MIG), CXCL9 (gene 4283)
As to the kind of experiment: BSK_hDFCGF_MIG: BioMAP Diversity Plus: hDFCGF Assay for Monokine induced gamma interferon (MIG) Biomarker Activity (AID 2283063). To be noted: primary human foreskin fibroblasts; actives raise or lower the signal. In a few lines: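 MIG/CXCL9 measured by ELISA 24 h after dosing primary human skin fibroblasts. Activity fitted in both directions against DMSO controls. Cytotoxicity was checked in parallel cultures by SRB staining read at 560 nm.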

Read-out in assay [4]: Matrix Metallopeptidase 1 (MMP1), MMP1 (gene 4312)
As to the kind of experiment: BSK_hDFCGF_MMP1: BioMAP Diversity Plus: hDFCGF Assay for Matrix Metallopeptidase 1 (MMP1) Biomarker Activity (AID 2283064). To be noted: primary human foreskin fibroblasts; actives raise or lower the signal. In a few lines:
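ELISA read-out of MMP1 from human foreskin fibroblasts (primary skin cells), 24 h post-dose. Gain or loss of signal was fitted bidirectionally versus DMSO negative control; cytotoxicity was checked by SRB in parallel cultures.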

Read-out in assay [5]: Vascular cell adhesion molecule 1 (VCAM1), VCAM1 (gene 7412)
Nature of the assay: BSK_hDFCGF_VCAM1: BioMAP Diversity Plus: hDFCGF Assay for Vascular cell adhesion molecule 1 (VCAM1) Biomarker Activity (AID 2283065). To be noted: primary human foreskin fibroblasts; actives raise or lower the signal. In a few lines:
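Human foreskin fibroblast primary cells dosed with chemical, VCAM-1 measured by ELISA at 24 h. Bidirectional curve fitting relative to DMSO as negative control/baseline.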

Read-out in assay [6]: Intercellular Adhesion Molecule 1 (ICAM1), ICAM1 (gene 3383)
Nature of the assay: BSK_KF3CT_ICAM1: BioMAP Diversity Plus: KF3CT Assay for Intercellular Adhesion Molecule 1 (ICAM1) Biomarker Activity (AID 2283067). To be noted: primary human keratinocytes with fibroblasts; actives raise or lower the signal. In a few lines:
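Human keratinocyte–foreskin fibroblast co-culture was treated for 24 h. Cell-surface ICAM-1 was quantified by ELISA, fitted bidirectionally relative to DMSO. Cytotoxicity was checked in parallel cultures by SRB total-protein staining.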

Read-out in assay [7]: Interferon-gamma inducible Protein 10 (IP10), CXCL10 (gene 3627)
Nature of the assay: BSK_KF3CT_IP10: BioMAP Diversity Plus: KF3CT Assay for Interferon-gamma inducible Protein 10 (IP10) Biomarker Activity (AID 2283068). The settings on record: primary human keratinocytes with fibroblasts; actives raise or lower the signal. In a few lines: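 KF3CT co-culture (keratinocytes + foreskin fibroblasts), 24 h compound, IP-10 by ELISA; bidirectional fit vs DMSO baseline.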

Assay [8] in a line: BSK_KF3CT_SRB: Viability Assessment in the BioMAP Diversity Plus: KF3CT Assay (AID 2283069).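 Further: read 24 h after compound addition.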 To be noted: primary human keratinocytes with fibroblasts. In a few lines:
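SRB read-out at 560 nm (0.1% stain, TCA-fixed cells) gauges overt cytotoxicity in a human skin keratinocyte–fibroblast co-culture 24 h post-dosing. Signal change was fitted bidirectionally relative to DMSO control.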

Read-out in assay [9]: Interleukin-1 alpha (IL1a), IL1A (gene 3552)
As to the kind of experiment: BSK_KF3CT_IL1a: BioMAP Diversity Plus: KF3CT Assay for Interleukin-1 alpha (IL1a) Biomarker Activity (AID 2283070). The settings on record: primary human keratinocytes with fibroblasts; actives raise or lower the signal. In a few lines: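 Primary skin co-culture (keratinocytes, foreskin fibroblasts), 24 h exposure; ELISA for IL-1a; bidirectional curve fit vs DMSO.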

Read-out in assay [10]: TIMP metallopeptidase inhibitor 2 (TIMP2), TIMP2 (gene 7077)
As to the kind of experiment: BSK_KF3CT_TIMP2: BioMAP Diversity Plus: KF3CT Assay for TIMP metallopeptidase inhibitor 2 (TIMP2) Biomarker Activity (AID 2283071). To be noted: primary human keratinocytes with fibroblasts; actives raise or lower the signal. In a few lines:
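TIMP-2 measured by ELISA at 24 h in human keratinocyte/fibroblast primary co-cultures exposed to chemicals. Both increases and decreases were fitted against DMSO. Parallel cultures were stained with SRB for total protein as an overt-cytotoxicity check.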

Read-out in assay [11]: C-C motif chemokine 2 (Homo sapiens) (UniProt P13500)
As to the kind of experiment: BSK_KF3CT_MCP1: BioMAP Diversity Plus: KF3CT Assay for Monocyte Chemoattractant Protein 1 (MCP1/CCL2) Biomarker Activity (AID 2283073). To be noted: primary human keratinocytes with fibroblasts; actives raise or lower the signal. In a few lines: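 Human keratinocyte–foreskin fibroblast co-culture; MCP-1 measured by ELISA 24 h after dosing. Bidirectional fit vs DMSO; cytotoxicity tracked by SRB total protein in parallel cultures.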

Read-out in assay [12]: Matrix Metallopeptidase 9 (MMP9), MMP9 (gene 4318)
Nature of the assay: BSK_KF3CT_MMP9: BioMAP Diversity Plus: KF3CT Assay for Matrix Metallopeptidase 9 (MMP9) Biomarker Activity (AID 2283074).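 On AC50: MMP9 protein level quantified by ELISA in the co-culture.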 To be noted: primary human keratinocytes with fibroblasts; actives raise or lower the signal. In a few lines:
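ELISA read-out of MMP-9 at 24 h post-dosing in a co-culture of human skin keratinocytes and foreskin fibroblasts. Gain or loss of signal was fitted in both directions against DMSO.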

Read-out in assay [13]: urokinase plasminogen activator (uPA), PLAU (gene 5328)
As to the kind of experiment: BSK_KF3CT_uPA: BioMAP Diversity Plus: KF3CT Assay for urokinase plasminogen activator (uPA) Biomarker Activity (AID 2283075). The settings on record: primary human keratinocytes with fibroblasts; actives raise or lower the signal. In a few lines: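 Skin co-culture (keratinocytes + foreskin fibroblasts), human primary; 24 h post-dose; uPA by ELISA; gain/loss fit vs DMSO baseline.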

Read-out in the next assay: CD40, CD40 (gene 958)
Nature of the assay: BSK_LPS_CD40: BioMAP Diversity Plus: LPS Assay for CD40 Biomarker Activity (AID 2283076). To be noted: primary human HUVEC with PBMC; actives raise or lower the signal. In a few lines: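 HUVEC plus PBMC co-culture stimulated with LPS; CD40 quantified by ELISA 24 h after compound dosing. Fitting was bidirectional relative to DMSO. SRB staining of parallel cultures flagged overt cytotoxicity.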

Read-out in assay [14]: E-selectin (Homo sapiens) (UniProt P16581)
Nature of the assay: BSK_LPS_Eselectin: BioMAP Diversity Plus: LPS Assay for Eselectin Biomarker Activity (AID 2283077). To be noted: primary human HUVEC with PBMC; actives raise or lower the signal. In a few lines:
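Human umbilical vein endothelial cells co-cultured with PBMC under LPS stimulation; cell-surface E-selectin measured by ELISA 24 h after dosing. Change in either direction versus DMSO, with SRB total-protein staining in parallel cultures for cytotoxicity.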

Read-out in assay [15]: Interleukin-8 (IL8), CXCL8 (gene 3576)
Nature of the assay: BSK_LPS_IL8: BioMAP Diversity Plus: LPS Assay for Interleukin-8 (IL8) Biomarker Activity (AID 2283078). To be noted: primary human HUVEC with PBMC; actives raise or lower the signal. In a few lines: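 Human umbilical vein endothelial cells co-cultured with PBMC, LPS-stimulated, exposed to compound for 24 h. IL-8 quantified by ELISA; fitted in both directions against DMSO, with SRB total-protein staining of parallel cultures for cytotoxicity.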

Assay [16] in a line: BSK_LPS_SRB: Viability Assessment in the BioMAP Diversity Plus: LPS Assay (AID 2283079).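 Further: total protein by sulforhodamine B absorbance as a cytotoxicity measure; measured one day after compound addition.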 To be noted: primary human HUVEC with PBMC. In a few lines: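 Co-culture of human umbilical vein endothelial cells and PBMC, read 24 h after dosing. Total protein by 0.1% SRB staining after 10% TCA fixation, absorbance at 560 nm; bidirectional fit against DMSO.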
Read-out in assay [17]: Interleukin-1 alpha (IL1a), IL1A (gene 3552)
As to the kind of experiment: BSK_LPS_IL1a: BioMAP Diversity Plus: LPS Assay for Interleukin-1 alpha (IL1a) Biomarker Activity (AID 2283080). To be noted: primary human HUVEC with PBMC; actives raise or lower the signal. In a few lines:
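Human umbilical vein endothelial cells co-cultured with PBMC and stimulated with LPS; IL-1a measured by ELISA 24 h after dosing. Bidirectional fitting against DMSO; cytotoxicity checked by SRB staining in parallel cultures.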

Read-out in assay [18]: Plasminogen activator inhibitor-1 (PAI1), SERPINE1 (gene 5054)
As to the kind of experiment: BSK_hDFCGF_PAI1: BioMAP Diversity Plus: hDFCGF Assay for Plasminogen activator inhibitor-1 (PAI1) Biomarker Activity (AID 2283066). To be noted: primary human foreskin fibroblasts; actives raise or lower the signal. In a few lines: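 PAI-1 levels in human dermal foreskin fibroblasts were quantified by ELISA 24 h after dosing, with gain or loss analysed against DMSO. Overt cytotoxicity was checked by sulforhodamine B total-protein staining in parallel cultures.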

Read-out in assay [19]: Transforming growth factor beta 1 (TGFb1), TGFB1 (gene 7040)
Nature of the assay: BSK_KF3CT_TGFb1: BioMAP Diversity Plus: KF3CT Assay for Transforming growth factor beta 1 (TGFb1) Biomarker Activity (AID 2283072). To be noted: primary human keratinocytes with fibroblasts; actives raise or lower the signal. In a few lines:
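ELISA quantifies TGF-b1 at 24 h post-dose in a primary human skin co-culture of keratinocytes and fibroblasts, with gain or loss judged against DMSO. Parallel SRB total-protein staining flags overt cytotoxicity.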

SMILES strings stand for the structures. Calls of active or inactive are those of the source. How the source made its calls: active means hit-call score of the fitted dose curve at least 0.9, where 1 is the maximum; inactive means score below 0.9.

E-selectin (Homo sapiens), sequence (P16581 whole entry, looked up): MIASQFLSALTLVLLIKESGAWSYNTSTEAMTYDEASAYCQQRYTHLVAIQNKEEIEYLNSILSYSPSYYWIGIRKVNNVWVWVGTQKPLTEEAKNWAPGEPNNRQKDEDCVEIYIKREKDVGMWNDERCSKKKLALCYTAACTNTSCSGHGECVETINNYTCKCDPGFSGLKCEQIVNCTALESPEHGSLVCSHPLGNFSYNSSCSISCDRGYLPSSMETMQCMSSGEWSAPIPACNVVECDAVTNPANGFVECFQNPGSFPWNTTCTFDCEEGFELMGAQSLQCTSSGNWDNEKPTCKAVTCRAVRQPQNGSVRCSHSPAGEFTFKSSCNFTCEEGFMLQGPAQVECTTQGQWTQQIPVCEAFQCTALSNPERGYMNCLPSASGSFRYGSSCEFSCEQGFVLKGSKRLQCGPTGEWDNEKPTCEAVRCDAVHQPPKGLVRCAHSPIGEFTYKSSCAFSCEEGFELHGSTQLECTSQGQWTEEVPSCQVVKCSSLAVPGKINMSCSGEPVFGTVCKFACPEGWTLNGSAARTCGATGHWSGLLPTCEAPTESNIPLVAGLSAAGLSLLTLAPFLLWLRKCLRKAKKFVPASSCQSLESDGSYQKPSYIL

`Oc1ccc2c(c1)OC[C@@H](N1CCC(O)(c3ccc(F)cc3)CC1)[C@H]2O`: the result in [1], in [2], in assay [3], in [4], in assay [5] and in assay [6] was inactive. In addition, the outcome in assay [7], in [8], in assay [9], in assay [10], in [11] and in [12] was inactive. For the same compound, the outcome is “inactive” in [13]; “inactive” with CD40, CD40 (gene 958); “inactive” in assay [14]; “inactive” in assay [15]; “inactive” in assay [16]; “inactive” in assay [17].

Regarding `Nc1ccc2c(c1)C(=O)c1ccccc1C2=O`, the result in assay [1], in assay [2], in assay [3], in assay [4], in assay [18] and in [6] was inactive. Further, the outcome was “inactive” in assay [7]; “inactive” in [9]; “inactive” in [10]; “inactive” in assay [11]; “inactive” in assay [13]; “inactive” with CD40, CD40 (gene 958). For the same compound, the result in [14], in assay [15], in assay [16] and in [17] was inactive.

As to `O=c1c(O)c(-c2ccc(O)c(O)c2)oc2cc(O)cc(O)c12`, the AC50 (as a rule, the midpoint of the concentration-response curve, whichever way the signal moves) was 12.2 µM (active) in assay [1]; 7.18 µM (active) in [3]; 17.6 µM (active) in [7]; 7.22 µM (active) in assay [9]; 24.2 µM (active) in assay [11]; 20 µM (active) in assay [12]. Moreover, the half-maximal activity concentration (AC50) in assay [13] was 12.7 µM (active); in the assay with CD40, CD40 (gene 958), 28.5 µM (active); in assay [15], 20 µM (active); in assay [16], 32.8 µM (active). Further, the outcome in assay [2], in assay [4], in assay [18], in assay [14] and in assay [17] was inactive.

Turning to `NC(=O)Cn1c(=O)cc(CCN2CCN(c3nccc4sccc34)CC2)c2ccc(F)cc21`, the outcome in [1], in [2], in assay [3], in assay [4], in assay [6] and in [7] was inactive. The result in [9], in assay [19], in [11], in [12], in assay [13] and in assay [14] was inactive. Also, the result in assay [15], in assay [16] and in [17] was inactive.

Source of the values: PubChem BioAssay (EPA / NIEHS).
